PubChem BioAssay AID651692 (Broad Institute, 2012)
Entries with a potency or affinity are not part of this list. Values without a mark were called inactive.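 Rule for the calls: active = fitted half-maximal concentration for loss of cell signal no higher than twice the top valid tested concentration; inconclusive = flat curve at 30 to 70% inhibition, or poor fit; inactive = flat within 30%, signal rise, or potency above limit.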

experiment: MDA-MB-231 cell growth inhibition, dose response, cytotoxicity control for RAD54 inhibitor project, CellTiter-Glo luminescence, cherry-pick (AID 651692); details: MDA-MB-231 viability, 24 h; series mostly up to 26 µM; activity change, negative = growth inhibition: at the top concentration;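 note: 0% = median of sample compound wells and -100% = staurosporine control wells; more negative values mean stronger loss of viable cell signal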

Row | Structure (SMILES) | activity change, negative = growth inhibition [%]
1 | Cc1c(O)c(CN(C)C)cc2c1oc(=O)c1ccccc12 | 7.59
2 | CCN(CC)CCNC(=S)Nc1ccc2nc(N3CCN(C)CC3)cc(C)c2c1 | -1.16
3 | COc1cc2[nH]c3c(=O)n(CCN(C(C)C)C(C)C)cnc3c2cc1OC | 14
4 | NCCN1CCN(CCN)CC1 | 1.41
5 | CCOC(=O)c1c(C)n(C)c2ccc(OCC(O)CN3CCN(C)CC3)cc12 (centres undefined) | 9.74
6 | Cc1ccc2oc(=O)c3cc(C(=O)NCCCN4CCN(C)CC4)sc3c2c1 | 6.21
7 | CCOC(=O)c1c(NC(=O)c2ccc(S(=O)(=O)N3CCOCC3)cc2)sc2c1CCN(C(C)C)C2 | -3.25
8 | CC(C)OCC(O)CN1CCN(CCN2C(=O)c3cccc4cccc(c34)C2=O)CC1 (centres undefined) | 1.81
9 | O=C(NN1CCOCC1)c1cc(-c2ccc(Cl)c(Cl)c2)nc2ccccc12 | 0.843
10 | CCN1CCN(CCCNC(=O)c2cc3cc4ccc(OC)cc4nc3o2)CC1 | 7.08
11 | CN(C)CCN(C(=O)c1ccco1)c1nc2cc3c(cc2s1)OCCO3 | -3.18
12 | CN(C)CCCNc1nc2cc(-c3ccc(F)cc3)sc2c(=O)n1C | 1.98
13 | CCCN(CCC)CCCNC(=O)c1cc2cc3ccc(OC)cc3nc2o1 | 2.73
14 | CCN(CC)CCCNC(=O)c1cc2c(-c3cccc(OC)c3)nn(C)c2s1 | -1.64
15 | CN(C)CCCNc1nc(-c2ccc(Cl)cc2)nc2ccccc12 | -4.9
16 | COc1cccc(-c2cc(NC=O)c3ncc(-c4cccc(C(=O)NCCN(C)C)c4)n3c2)c1 | -5.61
17 | CC1CCCCN1CCNC(=O)c1cc2c(=O)n(C)c3ccccc3c2n1C (centres undefined) | -12.9
18 | COc1ccc(-c2cc(NC=O)c3ncc(-c4cccc(C(=O)NCCN(C)C)c4)n3c2)cn1 | -14
19 | Cc1cccn2c(=O)c3cc(C(=O)NCCN4CCOCC4)c(=N)n(CCCN4CCOCC4)c3nc12 | 10.8
20 | COc1ccccc1Nc1c2ccccc2nc2ccccc12 | -3.7

Row | Structure (SMILES) | activity change, negative = growth inhibition [%]
21 | CC(CCCN1CCCC1)Nc1ccnc2cc(Cl)ccc12 (centres undefined) | 2.72
22 | CCCCN(CC)CCCNC(=S)Nc1ccc2nc(N3CCN(C)CC3)cc(C)c2c1 | -1.01
23 | CCOc1ccc2nc(C)cc(Nc3ccc4c(c3)OCCO4)c2c1 | -23.8
24 | OCCN1CCN(c2ncnc3c2sc2nc(N4CCOCC4)c4c(c23)CCC4)CC1 | 2.58
25 | COc1cccc(-c2cc3nc(NCCN4CCCC4)n(C)c(=O)c3s2)c1 | -7.44
26 | O=C(COc1ccc2c(c1)oc(=O)c1ccccc12)NCCCN1CCOCC1 | 4.58
27 | Cn1c(NCCN2CCCC2)nc2cc(-c3ccsc3)sc2c1=O | 4.38
28 | Oc1ccc(Nc2nc(N3CCCC3)c3ccccc3n2)cc1 | -10.4
29 | COc1ccc(C(=O)Nc2ccc3nc(N4CCN(C)CC4)cc(C)c3c2)c(OC)c1 | -11
30 | Cc1cc(NCCCN(C)C)n2c(nc3ccccc32)c1C#N | 6.97
31 | CCc1ccc2nc3nc(C)cc(C)c3c(N)c2c1 | 4.96
32 | Cc1c(C)n(CCN(C)C)c2ccc(C(=O)OCCN(C)C)cc12 | 5.66
33 | COC(=O)C1=C(C)Nc2nc3ccccc3n2C1c1ccccc1F (centres undefined) | -6.64
34 | CCN(CC)CCCNC(=O)C1CCN(c2ncnc3c2sc2cccc(F)c23)CC1 | 0.901
35 | O=C(NCCCN1CCCC1)c1cc2c(Cl)nc3ccccc3c2s1 | -12.5
36 | OCCNc1nc(Nc2ccc(O)cc2)nc2ccccc12 | 13.3
37 | COc1ccccc1NC(=O)CNC(=O)c1ccccc1 | 12.8
38 | CCn1cc(C(=O)NCCN(C)C)c(=O)c2cc(F)c(N3CCN(C)CC3)cc21 | -6.57
39 | Cc1nnc2c(N3CCN(CCO)CC3)nc3ccccc3n12 | 5.79
